Drawing on ChEMBL document CHEMBL1961873, “Compounds: GSK PKIS; Assays: Nanosyn kinase panel” (2012), this text covers inhibition for nine compounds.

The target of assay [1] is T1, Inhibitor of nuclear factor kappa-B kinase subunit epsilon (Homo sapiens) (UniProt Q14164).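 Also: reported values are averaged percent inhibition figures against human IKKε.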
T1 sequence (whole entry): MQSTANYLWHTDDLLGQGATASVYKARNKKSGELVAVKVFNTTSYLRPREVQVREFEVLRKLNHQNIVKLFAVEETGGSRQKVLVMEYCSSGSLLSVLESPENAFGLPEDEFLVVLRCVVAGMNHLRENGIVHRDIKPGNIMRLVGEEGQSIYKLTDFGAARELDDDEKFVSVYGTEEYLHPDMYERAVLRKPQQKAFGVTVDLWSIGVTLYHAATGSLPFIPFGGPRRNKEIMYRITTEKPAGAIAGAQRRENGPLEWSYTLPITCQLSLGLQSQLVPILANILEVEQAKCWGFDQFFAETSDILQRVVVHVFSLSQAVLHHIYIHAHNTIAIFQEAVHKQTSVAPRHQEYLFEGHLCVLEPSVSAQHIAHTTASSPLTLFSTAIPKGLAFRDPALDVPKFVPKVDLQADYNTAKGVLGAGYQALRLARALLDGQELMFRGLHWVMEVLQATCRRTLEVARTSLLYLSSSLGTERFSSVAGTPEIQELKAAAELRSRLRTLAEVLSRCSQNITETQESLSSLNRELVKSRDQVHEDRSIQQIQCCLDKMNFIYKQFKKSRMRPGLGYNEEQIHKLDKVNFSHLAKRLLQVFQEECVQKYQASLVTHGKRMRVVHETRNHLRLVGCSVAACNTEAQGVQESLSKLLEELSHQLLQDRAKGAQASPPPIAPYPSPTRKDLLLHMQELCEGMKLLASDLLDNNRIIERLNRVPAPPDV
The settings on record: at 1 µM.

Assay [2] deals with T2, Serine/threonine-protein kinase Nek1 (Homo sapiens) (UniProt Q96PY6).
T2 sequence (whole entry): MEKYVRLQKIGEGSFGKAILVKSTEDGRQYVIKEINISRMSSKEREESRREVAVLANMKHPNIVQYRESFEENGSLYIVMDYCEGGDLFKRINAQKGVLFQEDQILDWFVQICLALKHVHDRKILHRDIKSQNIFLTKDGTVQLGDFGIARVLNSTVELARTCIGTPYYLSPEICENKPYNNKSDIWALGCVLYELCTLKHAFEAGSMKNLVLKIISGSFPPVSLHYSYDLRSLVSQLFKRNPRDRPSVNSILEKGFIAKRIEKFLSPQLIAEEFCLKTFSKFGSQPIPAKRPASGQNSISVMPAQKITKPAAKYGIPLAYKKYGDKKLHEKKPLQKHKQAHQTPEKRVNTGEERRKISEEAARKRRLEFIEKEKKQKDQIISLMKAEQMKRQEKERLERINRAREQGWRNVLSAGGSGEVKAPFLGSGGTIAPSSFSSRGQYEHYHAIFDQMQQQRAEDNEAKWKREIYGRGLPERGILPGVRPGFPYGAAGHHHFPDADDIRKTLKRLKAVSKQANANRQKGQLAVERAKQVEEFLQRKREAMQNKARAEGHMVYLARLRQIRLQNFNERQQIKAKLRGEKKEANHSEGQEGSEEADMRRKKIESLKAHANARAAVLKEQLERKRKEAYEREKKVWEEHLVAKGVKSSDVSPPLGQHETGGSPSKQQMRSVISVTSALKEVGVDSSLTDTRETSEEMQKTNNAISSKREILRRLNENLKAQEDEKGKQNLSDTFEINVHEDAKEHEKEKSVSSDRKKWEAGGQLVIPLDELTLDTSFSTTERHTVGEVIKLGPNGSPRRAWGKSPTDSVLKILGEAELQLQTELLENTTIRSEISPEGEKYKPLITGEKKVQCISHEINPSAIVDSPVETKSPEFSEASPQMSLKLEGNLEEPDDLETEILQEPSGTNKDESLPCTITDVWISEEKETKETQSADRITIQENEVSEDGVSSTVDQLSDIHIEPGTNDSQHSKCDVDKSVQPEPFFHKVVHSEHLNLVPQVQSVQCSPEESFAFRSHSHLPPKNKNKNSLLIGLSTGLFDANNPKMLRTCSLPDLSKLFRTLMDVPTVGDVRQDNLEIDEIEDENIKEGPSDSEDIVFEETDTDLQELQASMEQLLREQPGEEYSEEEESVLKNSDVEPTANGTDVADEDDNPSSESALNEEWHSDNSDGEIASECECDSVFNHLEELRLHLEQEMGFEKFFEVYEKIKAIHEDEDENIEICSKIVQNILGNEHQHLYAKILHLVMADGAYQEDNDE
The settings on record: at 0.1 µM.

For assay [3], the target named is T2, Serine/threonine-protein kinase Nek1 (Homo sapiens). The settings on record: at 1 µM.
The target in assay [4] is T3, Serine/threonine-protein kinase Nek2 (Homo sapiens) (UniProt P51955).
T3 sequence (whole entry): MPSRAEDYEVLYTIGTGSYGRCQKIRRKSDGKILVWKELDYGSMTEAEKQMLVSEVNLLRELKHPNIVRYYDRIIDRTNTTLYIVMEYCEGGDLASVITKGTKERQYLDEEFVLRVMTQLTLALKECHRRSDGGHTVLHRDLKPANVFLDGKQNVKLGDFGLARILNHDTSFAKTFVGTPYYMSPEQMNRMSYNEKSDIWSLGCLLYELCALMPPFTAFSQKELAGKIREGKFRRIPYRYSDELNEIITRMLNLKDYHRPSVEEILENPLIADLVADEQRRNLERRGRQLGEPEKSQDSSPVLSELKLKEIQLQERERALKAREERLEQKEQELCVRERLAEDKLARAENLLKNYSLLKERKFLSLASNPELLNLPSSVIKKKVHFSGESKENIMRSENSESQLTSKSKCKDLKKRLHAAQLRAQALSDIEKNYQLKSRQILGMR
The settings on record: at 0.1 µM.

The target of assay [5] is T3, Serine/threonine-protein kinase Nek2 (Homo sapiens). The settings on record: at 1 µM.
In assay [6] the target is Serine/threonine-protein kinase Nek6 (Homo sapiens) (UniProt Q9HC98). The settings on record: at 0.1 µM.
For assay [7] the target is unchanged. The settings on record: at 1 µM.
Assay [8] deals with Serine/threonine-protein kinase Nek7 (Homo sapiens) (UniProt Q8TDX7). The settings on record: at 0.1 µM.
The target is the same in assay [9]. The settings on record: at 1 µM.
The target of assay [10] is T4, Serine/threonine-protein kinase Nek9 (Homo sapiens) (UniProt Q8TD19).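 Also: reported value is the mean percent inhibition of NEK9.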
T4 sequence (whole entry): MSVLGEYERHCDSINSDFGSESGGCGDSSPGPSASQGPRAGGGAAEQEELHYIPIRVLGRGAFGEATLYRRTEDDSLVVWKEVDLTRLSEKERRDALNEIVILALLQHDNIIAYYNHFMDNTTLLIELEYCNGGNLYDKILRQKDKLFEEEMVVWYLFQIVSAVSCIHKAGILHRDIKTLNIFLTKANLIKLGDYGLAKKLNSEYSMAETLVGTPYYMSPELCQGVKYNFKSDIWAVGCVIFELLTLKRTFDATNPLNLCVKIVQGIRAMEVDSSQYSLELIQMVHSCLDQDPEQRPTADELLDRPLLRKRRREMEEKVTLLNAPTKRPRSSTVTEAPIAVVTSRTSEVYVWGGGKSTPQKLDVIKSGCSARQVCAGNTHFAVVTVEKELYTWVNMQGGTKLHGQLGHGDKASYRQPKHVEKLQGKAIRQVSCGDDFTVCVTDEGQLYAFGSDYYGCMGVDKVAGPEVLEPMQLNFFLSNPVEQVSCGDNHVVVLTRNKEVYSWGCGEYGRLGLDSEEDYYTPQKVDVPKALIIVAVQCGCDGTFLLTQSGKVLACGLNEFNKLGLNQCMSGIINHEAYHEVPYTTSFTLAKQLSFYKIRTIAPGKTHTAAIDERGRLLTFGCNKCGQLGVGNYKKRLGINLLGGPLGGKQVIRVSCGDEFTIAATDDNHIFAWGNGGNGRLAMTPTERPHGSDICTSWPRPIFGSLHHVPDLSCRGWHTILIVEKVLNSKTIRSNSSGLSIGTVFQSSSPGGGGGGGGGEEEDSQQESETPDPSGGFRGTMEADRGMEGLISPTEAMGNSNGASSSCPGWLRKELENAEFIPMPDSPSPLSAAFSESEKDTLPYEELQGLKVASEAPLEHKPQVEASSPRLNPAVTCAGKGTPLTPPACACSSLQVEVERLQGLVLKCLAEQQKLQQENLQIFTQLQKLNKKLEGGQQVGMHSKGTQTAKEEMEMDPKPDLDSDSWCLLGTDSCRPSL
The settings on record: at 0.1 µM.

Serine/threonine-protein kinase Nek6 (Homo sapiens), sequence (Q9HC98 whole entry): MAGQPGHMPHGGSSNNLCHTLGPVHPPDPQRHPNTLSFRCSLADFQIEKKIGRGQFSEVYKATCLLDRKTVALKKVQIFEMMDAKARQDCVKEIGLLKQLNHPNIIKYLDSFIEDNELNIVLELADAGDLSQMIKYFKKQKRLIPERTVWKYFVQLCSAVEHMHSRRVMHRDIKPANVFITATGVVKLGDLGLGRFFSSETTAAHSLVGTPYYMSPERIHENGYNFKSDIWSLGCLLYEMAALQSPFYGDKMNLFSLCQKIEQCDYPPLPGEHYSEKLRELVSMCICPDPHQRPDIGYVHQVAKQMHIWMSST
Serine/threonine-protein kinase Nek7 (Homo sapiens), sequence (Q8TDX7 whole entry, looked up): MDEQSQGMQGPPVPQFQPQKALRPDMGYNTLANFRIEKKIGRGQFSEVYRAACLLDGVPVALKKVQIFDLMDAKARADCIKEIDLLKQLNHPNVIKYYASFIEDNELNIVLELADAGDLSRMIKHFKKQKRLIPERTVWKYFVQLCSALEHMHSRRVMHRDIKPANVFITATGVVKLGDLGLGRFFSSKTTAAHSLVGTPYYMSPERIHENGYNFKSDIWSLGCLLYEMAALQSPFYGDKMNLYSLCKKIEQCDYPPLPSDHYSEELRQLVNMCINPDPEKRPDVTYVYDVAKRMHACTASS

Consider `CS(=O)(=O)Nc1ccc(N/C=C2\C(=O)Nc3ccccc32)cc1`, for which the inhibition (in general, the change of the read-out against control, counted positive when it falls) in assay [1] was 7.71%; in [2], -1.43%; in assay [3], -2.34%; in assay [4], -2.87%; in [5], -3.33%; in [6] it was -1.58%. The inhibition was -2.98% in assay [7], -4.38% in assay [8], -3.48% in assay [9] and -0.57% in [10].

Turning to `NCc1ccc(-c2nc(-c3ccc(Cl)c(O)c3)c(-c3ccncc3)[nH]2)cc1`, the inhibition in assay [1] was -0.03%; in assay [2], 0.3%; in assay [3], 1.09%; in assay [4], -2.48%; in assay [5], 0.73%; in assay [6], -0.93%. Moreover, the inhibition is -1.57% in assay [7], 1.75% in assay [8], 1.7% in [9] and 7.64% in [10].

For `CCN1CCC(CC(=O)Nc2n[nH]c3nc(-c4cccs4)c(Br)cc23)CC1`, the inhibition was -3.61% in assay [1]; -1.51% in assay [2]; 0.77% in assay [3]; -1.87% in assay [4]; -2.3% in assay [5]; -1.1% in [6]. Further, the inhibition in assay [7] was -2.19%; in assay [8] it was 0.31%; in assay [9] it was -4.11%; in [10], 0.24%.

With `COc1cccc(-n2ncc3c(N/N=C/c4cccc(F)c4)ncnc32)c1`, the inhibition turned out to be 5.09% in assay [1]; 2.19% in [2]; 1.87% in [3]; 3.27% in [4]; 2.63% in assay [5]; 2.56% in [6]. In addition, the inhibition came to 1.3% in assay [7], 4.53% in [8], 2.91% in [9] and 3.6% in assay [10].

Regarding `COc1cc2ncn(-c3cc(OCc4ccccc4C(F)(F)F)c(C(N)=O)s3)c2cc1OC`, the inhibition in assay [1] turned out to be 5.84%; in assay [2], 3.95%; in [3], 19.1%; in assay [4], 6.41%; in assay [5], 17.1%; in assay [6], 0.15%. The inhibition in assay [7] is 2.1%; in assay [8] it was 3.29%; in assay [9], 5.2%; in assay [10], 16.7%.

For `Cc1cc(O)cc(C)c1/C=C/c1cncc(-c2nn[nH]n2)c1`, the inhibition is 4.14% in [1]; 3.13% in [2]; 3.26% in assay [3]; 5.36% in [4]; 4.88% in assay [5]; 1.26% in [6]. Moreover, the inhibition came out at 1.3% in assay [7], 4.96% in [8], 4.04% in [9] and 4.65% in assay [10].

As for `CS(=O)(=O)CCNCc1ccc(-c2ccc3ncnc(Nc4ccc(OCc5ccccc5)c(Cl)c4)c3c2)o1`, the inhibition in assay [1] is -0.15%; in assay [2], 1.25%; in assay [3] it was 2.81%; in [4], 1.61%; in assay [5] it was 0.43%; in assay [6], 3.37%. Also, the inhibition was -1.04% in [7], 0.02% in assay [8], 2.5% in assay [9] and -1.85% in [10].

As for `c1cnn2ncc(-c3ccnc(Nc4ccc5c(c4)OCCO5)n3)c2c1`, the inhibition is 20.5% in assay [1]; 4.85% in assay [2]; 20.4% in assay [3]; 4.88% in assay [4]; 15.4% in [5]; 3.89% in assay [6]. In addition, the inhibition in assay [7] stood at 4.5%; in assay [8], 3.53%; in assay [9] it was 6.49%; in [10], 16.2%.

For `N#Cc1c(NC(=O)c2cccc3ccccc23)sc2c1CCCC2`, the inhibition in assay [1] was determined as 1.87%; in assay [2] it was 1.19%; in assay [3], 1.42%; in assay [4] it was 3.93%; in [5], 4.37%; in [6], 3.32%. Besides, the inhibition amounted to 1.3% in [7], 5.78% in [8], 3.68% in [9] and 5.96% in assay [10].
